Experimental data as given in PubChem BioAssay AID1376 (SRMLSC, 2008).
Where “and” joins values, the source holds several entries; their conditions need not be identical. Identical values can stand only once. Out of some 220,000 compounds screened, about 530 (0.24%) were called active. Cut-off read from the data, not from the text of the source: active = inhibition above about 13%; inconclusive = no clear call, values can overlap the other calls; inactive = below that. This excerpt belongs to a sample that is enriched for actives. Results with a measured potency or affinity are listed apart.

Target: Bifunctional protein GlmU (Mycobacterium tuberculosis (strain ATCC 25618 / H37Rv)) (UniProt P9WMN3)
Assay: inhibition of mycobacterial GlmU enzyme – biochemical, glucosamine-1-phosphate acetyltransferase (AID 1376);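 note: 0% = complete reaction with vehicle and 100% = reaction without substrate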
Settings: M. tuberculosis GlmU acetyltransferase enzyme assay; active compounds read high;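 tested at 30 µM in the primary screen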

Bifunctional protein GlmU (Mycobacterium tuberculosis (strain ATCC 25618 / H37Rv)), sequence (P9WMN3 whole entry, looked up): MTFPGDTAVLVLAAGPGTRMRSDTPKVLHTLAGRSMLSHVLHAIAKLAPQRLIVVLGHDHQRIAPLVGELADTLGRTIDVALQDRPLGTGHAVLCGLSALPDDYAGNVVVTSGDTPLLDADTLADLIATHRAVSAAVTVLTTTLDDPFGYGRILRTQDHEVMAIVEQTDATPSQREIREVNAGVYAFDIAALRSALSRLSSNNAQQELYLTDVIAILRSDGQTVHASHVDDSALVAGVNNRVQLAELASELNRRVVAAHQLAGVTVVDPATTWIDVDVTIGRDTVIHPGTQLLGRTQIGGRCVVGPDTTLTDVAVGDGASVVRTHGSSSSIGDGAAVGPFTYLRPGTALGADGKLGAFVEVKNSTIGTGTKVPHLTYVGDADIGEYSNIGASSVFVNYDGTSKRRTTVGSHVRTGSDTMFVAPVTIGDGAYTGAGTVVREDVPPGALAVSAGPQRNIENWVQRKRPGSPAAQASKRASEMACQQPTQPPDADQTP

Structure (SMILES) | inhibition
COc1cccc(/C=N/n2c(-c3ccco3)nc3ccccc3c2=O)c1 | 12.8% (active)
O=C(Nc1ccccc1)c1ccccc1N=Cc1ccccc1O | -2.01% (inactive)
C/C(Cl)=C/Cn1c(NCCCn2ccnc2)nc2c1c(=O)[nH]c(=O)n2C | -3.26% (inactive)
COc1ccc(CCNC(=O)c2ccc3ccccc3n2)cc1OC | 1.59% (inactive)
N#Cc1c(N2CCCC2)nc(N)c2c(N)nc(N3CCCC3)cc12 | -6.67% (inactive)
O=C(COC(=O)C12CC3CC(CC(C3)C1)C2)NCCc1ccccc1 | 5.26% (inactive)
CC(=O)c1cccc(NC(=O)N2CCC(c3nnc(SCC(N)=O)n3C)CC2)c1 | 12.8% (active)
O=C(O)c1cc(O)ccc1-c1ccc(O)cc1 | 0.42% (inactive)
O=C1/C(=C/C=C/c2ccco2)SC(=S)N1c1ccc(O)cc1 | 7.16% (inactive)
CCC(C)(NC(=O)Cc1c[nH]c2ccccc12)C(=O)NC1CCCCC1 (configuration not stated) | 0.49% (inactive)
COc1ccc(C2CC(c3ccccc3)=NN2C(=O)c2cccs2)cc1 (configuration not stated) | 0.55% (inactive)
Cc1ccc(C(=O)NCC(=O)OCC(=O)c2ccc(C)c([N+](=O)[O-])c2)cc1 | -3.78% (inactive)
C/C=C(/C)C(=O)Nc1cccc(C2=NOC3(C2)C[C@@H](C(N)=O)N(C(=O)CC(c2ccccc2)c2ccccc2)C3)c1 (some centres not stated) | 2.91% (inactive)
Cc1cc(C)c(Nc2cc(S(=O)(=O)O)c(N)c3c2C(=O)c2ccccc2C3=O)c(C)c1 | 17.5% (active)
COC(=O)c1cnc(N2CCCN(S(=O)(=O)c3ccc(C(F)(F)F)cc3)CC2)nc1C(F)(F)F | 1.89% (inactive)
CSc1cccc(NC(=O)CN(Cc2ccc(Cl)cc2)S(C)(=O)=O)c1 | -1.38% (inactive)
O=[N+]([O-])c1ccc(Oc2ccc(S(=O)(=O)N3CCCCC3)cc2)cc1 | -0.28% (inactive)
O=c1ccnc2n1COCS2 | -2.85% (inactive)
CC1(c2nnc(Cc3ccccc3)o2)CC(c2ccc([N+](=O)[O-])cc2)=NO1 (configuration not stated) | -2.83% (inactive)
O=C(NCC1CCCO1)c1nc2c(nnn2Cc2ccc(F)cc2)c(=O)[nH]1 (configuration not stated) | 13.4% (active)
O=[N+]([O-])c1ccc2c(c1)C(N1CCOCC1)/C(=C/COc1ccc(Cl)cc1Cl)O2 (configuration not stated) | -0.92% (inactive)
CCCc1ccc(C(=O)NNC(=O)c2ccc(Br)cc2)cc1 | 1.63% (inactive)
CC(Nc1nc(-c2ccc3c(c2)NC(=O)CO3)cs1)c1ccccc1 (configuration not stated) | -7.09% (inactive)

Structure (SMILES) | inhibition
O=C(NC1CCN(C(=O)N2c3ccccc3Sc3ccccc32)CC1)c1ccccc1Cl | 2.41% (inactive)
Cc1ccc(CNC(=O)c2ccc3c(=O)[nH]c4c(C(=O)NCC5CCCO5)sc(=S)n4c3c2)cc1 (configuration not stated) | 13.2% (active)
COc1ccc(NC(=O)C(c2ccccc2)c2ccccc2)cn1 | -4.39% (inactive)
Cc1ccc(-c2ccccc2)n1-c1cccc(C(=O)O)c1 | 5.34% (inactive)
O=c1cc2oc3cc(O)c(O)cc3c(-c3ccccc3O)c-2cc1O | 15.4% (active)
O=C1C2C3C=CC(CC3)C2C(=O)N1/N=C/c1c(O)ccc2ccccc12 (configuration not stated) | -1.22% (inactive)
CC(=O)Nc1ccc(S(=O)(=O)Nc2nc3ccc(C)cc3s2)cc1 | 13.2% (active)
Cc1[nH]oc(=O)c1N=Nc1c(Cl)cccc1Cl | 1.64% (inactive)
O=C(NCC(c1cccnc1)N1CCN(c2ccccc2F)CC1)OCc1ccccc1 (configuration not stated) | -3.82% (inactive)
O=C1c2ccccc2S(=O)(=O)c2cc(C(=O)N3CCN(C(=O)c4ccccc4)CC3)ccc21 | -2.8% (inactive)
CCOC(=O)c1cnc2c(-c3ccc(Cl)cc3)c(C)nn2c1N | -0.25% (inactive)
Cc1ccc(-c2nnn(CC(=O)N(Cc3ccco3)C(C(=O)NC(C)(C)C)c3ccncc3)n2)o1 (configuration not stated) | 6.52% (inactive)
CSc1ccc(CNc2nnnn2C)cc1 | -1.37% (inactive)
CS(=O)(=O)N1CCC(C(=O)Nc2ccc(OCc3ccccc3)cc2)CC1 | 0.13% (inactive)
Cc1cccc(-n2nc3c(c2NC(=O)CCC2CCCCC2)CS(=O)C3)c1C (configuration not stated) | 19.3% (active)
CCC1(C)Cc2c(C#N)c(N)n(-c3ccccc3)c(=O)c2CO1 (configuration not stated) | 13.3% (active)
COc1ccc(NC(=O)N(Cc2cccs2)Cc2cc3cc4c(cc3[nH]c2=O)OCO4)cc1 | 1.28% (inactive)
Cc1[nH]ccc(=O)c1OCc1c(Cl)cccc1Cl | -3.63% (inactive)
Cc1ccc(/C=C2\SC(=S)N(CC3CCCO3)C2=O)o1 (configuration not stated) | 9.7% (inactive)
Cc1cc(C)n2nc(CC(=O)NCc3ccc(F)cc3)nc2n1 | 3.44% (inactive)
COc1cccc(NS(=O)(=O)c2ccc3c(c2)C2C=CCC2C(c2ccc(C(=O)O)cc2)N3)c1 (configuration not stated) | 13.1% (active)
COc1ccc(Cl)cc1S(=O)(=O)NC1CC(C)(C)NC(C)(C)C1 | 4.3% (inactive)
CC(C)(CNc1ccc([N+](=O)[O-])cc1Cl)CNS(C)(=O)=O | -2.7% (inactive)

Structure (SMILES) | inhibition
O=C(O)c1ccc(N=Cc2c(O)n(Cc3ccc(F)cc3)c(=O)[nH]c2=O)cc1 | -1% (inactive)
Cn1cnc([N+](=O)[O-])c1Oc1ccc2ccccc2c1 | -3.73% (inactive)
CC12CC(NC(=O)N1c1ccc(C(=O)N3CCN(c4ccc(F)cc4)CC3)cc1)c1ccccc1O2 (configuration not stated) | -2.33% (inactive)
Cc1ccc(C)c(NCc2ccccc2CO)c1 | -3.27% (inactive)
CCCCCNC(=O)c1ccc2c(=O)[nH]c3c(C(=O)NCC4CCCO4)sc(=S)n3c2c1 (configuration not stated) | -1.14% (inactive) and 8.81% (inactive)
COc1cc(/C=C2/SC(=Nc3ccc(O)cc3)NC2=O)cc(OC)c1O | 7% (inactive)
COc1ccc(Cc2c(O)nc[nH]c2=O)cc1 | 22.8% (active)
Cc1cccc(C(=O)NC(Oc2ccccc2)C(Cl)(Cl)Cl)c1 (configuration not stated) | 0.69% (inactive)
COc1ccc(/C=C/C(=O)C2CC2)cc1COc1cccc(C)c1C | 1.77% (inactive)
CC(CO)Nc1nc(SCc2ccccc2)nc2sc3c(c12)CCC3 (configuration not stated) | -17.2% (inactive)
CC1(C)CC(=O)C2=C(C1)NC(=O)CC2c1ccc(N(CCC#N)CCC#N)cc1 (configuration not stated) | -4.28% (inactive)
Cc1ccc(C(=O)COC(=O)CNS(=O)(=O)c2ccccc2)cc1[N+](=O)[O-] | -0.84% (inactive)
Cn1cccc1/C=C1/C(=O)NC(=O)N(Cc2ccccc2)C1=O | -0.82% (inactive)
CCCOc1ccc(C2NC(=O)NC2=O)cc1 (configuration not stated) | 1.13% (inactive)
CCOC(=O)NC(NCc1ccccc1)(C(F)(F)F)C(F)(F)F | -2.58% (inactive)
CC(C)CCNC(=O)CCCOc1cc(=O)n(C)c2ccccc12 | 4.37% (inactive)
Cc1cccc2cc(/C=N/NC(=O)[C@H]3C[C@@H]3c3ccccc3)c(Cl)nc12 | -1.46% (inactive)
COc1ccc(-n2c(C)cc(/C=C/c3nc(O)c([N+](=O)[O-])c(=O)[nH]3)c2C)cc1 | 10% (inactive)
COc1ccc(OCc2ccc(C(=O)O)cc2)cc1 | -5.61% (inactive)
NS(=O)(=O)c1ccc(NC(=O)CSc2nc3ccccc3[nH]2)cc1 | 13.4% (active)
Cc1cc(C)c(C#N)c(SCC(=O)c2cccs2)n1 | 3.22% (inactive)
Cc1nc2c(=O)n(-c3ccc(F)c(Cl)c3)nc(C)c2s1 | -1.25% (inactive)
NC(=O)C1(N2CCCCC2)CCN(C(=S)Nc2cc(F)cc(F)c2)CC1 | 3.46% (inactive)

Structure (SMILES) | inhibition
CC(=O)c1cccc(NC(=O)C2CCCN(S(=O)(=O)c3cccc4cccnc34)C2)c1 (configuration not stated) | 13.1% (active)
Cc1cc(N2CCN(C(=O)c3ccco3)CC2)n2nc(-c3cccc(Cl)c3)cc2n1 | 14.1% (active)
Cc1cc(C)c(C#N)c(SC2CCCCC2=O)n1 (configuration not stated) | 0.86% (inactive)
Clc1nssc1=Nc1ccccc1 | 14.6% (active)
COc1ccc(C(=O)N2CCCC(c3nc(-c4cccs4)no3)C2)cc1OC (configuration not stated) | 13.1% (active)
O=C(O)CCSCC(=O)c1ccc2c(c1)OCCO2 | -0.32% (inactive)
O=C(Nc1ccon1)c1ccccc1F | -0.14% (inactive)
CC(C)S(=O)(=O)C/C(N)=N/OS(=O)(=O)c1ccc(Cl)cc1 | 0.64% (inactive)
COc1cc(C2C=C(c3cccs3)Nc3ncnn32)cc(OC)c1OC (configuration not stated) | -2.57% (inactive)
Cc1cc(Cc2ccc(N)c(C)c2)ccc1N | -3.87% (inactive)
COc1ccc(Br)cc1S(=O)(=O)N1CCOCC1 | -4.63% (inactive)
O=C(/C=C/c1ccccc1)c1c(O)n(CCc2ccccc2)c(=O)[nH]c1=O | 1.89% (inactive)
COc1cc2c(cc1NC(=O)Cn1cnc3c1c(=O)n(C)c(=O)n3C)oc1ccccc12 | 9.92% (inactive)
Cc1ccc(C(C)C)c(OCC(=O)c2c(O)c3ccccc3oc2=O)c1 | 4.14% (inactive)
COc1cc2c(C#N)c(N3CCCCC3)nc(N)c2c(N)n1 | -2.38% (inactive)
Cc1c(Br)c(O)c(Br)c2sc(=O)oc12 | 14.6% (active)
COc1ccccc1C(=O)NCCCN1CCCC1=O | -0.52% (inactive)
O=C(COC(=O)c1c[nH]c(=O)[nH]c1=O)Nc1ccccc1 | -4.87% (inactive)
Clc1cccc(/C=N/Nc2nc(Cl)nc3ccccc23)c1 | -3.16% (inactive)
COc1ccc(-c2noc(CSc3nc(-c4ccccc4)cc(=O)[nH]3)n2)cc1OC | 2.31% (inactive)
Cc1ccc(N=Nc2c(=O)[nH]n3c(=O)cc(C)[nH]c23)cc1 | 9.14% (inactive)
CCOc1c(C#N)c(C#N)c2nc(C)cc(C)n12 | -3.28% (inactive)
O=C(NC1CC1)C1=C[C@@H](c2ccc(C(F)(F)F)cc2)C[C@@H](OCCCCO)O1 | 0.57% (inactive)
